Experimental data from PubChem BioAssay.
The source made the active and inactive calls.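 How the source made its calls, unless noted: active means inhibition of the reporter signal at or above 50%; inactive means inhibition below 50%.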

How the values were obtained:
[1] = inhibitors of TNFa-induced NFkB p65 translocation, primary screen, imaging, HUVEC, MLSMR starter and 10KST1 sets (AID 438;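 active means inhibition above 20% together with a positive visual image hit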;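 further: compound added about 3h40 before a 20 min TNFalpha stimulation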;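 on inhibition: signal is the nuclear over cytoplasmic p65 intensity ratio per well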); conditions: HUVEC TNFa-induced p65 nuclear translocation; cell count: measured here: nuclei count (cytotoxicity indicator), at 2.08 µM; inhibition: at 2 µM, stronger effect = higher value, 0% TNFa-plus-vehicle, 100% no-TNFa wells
[2] = inhibitors of mutant huntingtin aggregation, primary screen, imaging, exon1htt(103Q)mCFP cells, high-content imaging (AID 483;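 active means visual image review flags a hit and inhibition of aggregation exceeds 20%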;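 further: compound exposure lasted 3 days before fixation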;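 on nuclei count: percent of the per-plate median nuclei count of sample wells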); conditions: exon1htt(103Q)mCFP cell line, aggregate imaging, at 2 µM; inhibition of aggregation: stronger effect = higher value; nuclei count: measured here: cell count, toxicity
[3] = inhibitors of E-selectin induction by TNFa, primary screen, imaging, HUVEC, immunofluorescence, MLSMR starter and 10KST1 sets (AID 487;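 active means visually confirmed hit in the image check and inhibition above 20%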;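 on inhibition: signal is fraction of cell area covered by stained E-selectin grains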;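 on nuclei count: 100% = median nuclei count of all wells on the same plate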); conditions: HUVEC TNFalpha-induced E-selectin immunofluorescence imaging, at 2 µM; inhibition: stronger effect = higher value; nuclei count: measured here: cell number, toxicity
[4] = target: Voltage-gated potassium channel subunit beta-2 (Rattus norvegicus) (UniProt P62483); assay: KvBeta enzyme negative modulators, primary screen, biochemical, NADPH fluorescence (AID 622;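 active means fluorescence slope higher than the sample average by over 3 SD, cut at about -0.22 in these data, passing the limit was not always enough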;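 further: slope of raw intensity against log time taken from 70 to 1610 s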); conditions: recombinant KvBeta, 4-cyanobenzaldehyde reduction, at 10 µM, stronger effect = higher value
[5] = target: Voltage-gated potassium channel subunit beta-2 (Rattus norvegicus) (UniProt P62483); assay: KvBeta positive modulators, primary screen, biochemical, NADPH fluorescence (AID 623;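 active means NADPH fluorescence slope more negative than the mean of all samples by about 3 SD, 99.7% confidence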;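 further: fluorescence intensity change per second fitted from 20 to 320 s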); conditions: Recombinant KvBeta, NADPH fluorescence decrease slope, 10 min; at 10 µM; stronger effect = lower value
[6] = target: Alpha-2C adrenergic receptor (Homo sapiens) (UniProt P18825); assay: modulators of alpha2C/GIRK thallium flux, primary screen, cell-based, HEK293 alpha2C/GIRK1/2 (AID 624;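 active means fluorescence slope after compound addition differing from the mean of all screened samples at 99.7% confidence, in either direction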;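 further: slope of fluorescence ratio to pre-addition baseline per second over 15 to 24 s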); conditions: thallium flux BTC fluorescence, at 10 µM, actives lie on both sides
[7] = inhibitors of Sendai virus-induced IRF3 signaling, primary screen, TLR/RLR signaling modifier project, cell-based, Sendai virus stimulus, luciferase, 10K MLSCN set (AID 602276;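 active means inhibition at or above 50% at 10 µM; inactive means inhibition below 50%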;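 further: firefly luciferase from ISG56 promoter only with Renilla not read in this screen; 0% = Sendai virus plus DMSO and 100% = medium plus DMSO without virus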); conditions: HEK293 RL24 IRF3 luciferase reporter, at 10 µM, stronger effect = higher value
[8] = inhibitors of poly I:C-induced TLR3 signaling, primary screen, cell-based, poly I:C stimulus, luciferase, 10K MLSCN set (AID 602277); conditions: HEK293-TLR3 RL24 IRF3 luciferase reporter, at 10 µM, stronger effect = higher value

Voltage-gated potassium channel subunit beta-2 (Rattus norvegicus), sequence (P62483 whole entry, looked up): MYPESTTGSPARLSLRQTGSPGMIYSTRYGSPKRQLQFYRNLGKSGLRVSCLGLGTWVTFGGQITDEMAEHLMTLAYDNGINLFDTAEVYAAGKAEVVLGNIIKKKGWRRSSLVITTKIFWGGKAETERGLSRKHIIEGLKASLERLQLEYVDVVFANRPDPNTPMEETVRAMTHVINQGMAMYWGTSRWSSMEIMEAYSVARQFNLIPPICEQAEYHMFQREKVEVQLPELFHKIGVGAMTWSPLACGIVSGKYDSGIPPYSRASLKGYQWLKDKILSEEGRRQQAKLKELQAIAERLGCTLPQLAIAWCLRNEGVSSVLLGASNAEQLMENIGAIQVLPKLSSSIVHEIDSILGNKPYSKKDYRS
Alpha-2C adrenergic receptor (Homo sapiens), sequence (P18825 whole entry, looked up): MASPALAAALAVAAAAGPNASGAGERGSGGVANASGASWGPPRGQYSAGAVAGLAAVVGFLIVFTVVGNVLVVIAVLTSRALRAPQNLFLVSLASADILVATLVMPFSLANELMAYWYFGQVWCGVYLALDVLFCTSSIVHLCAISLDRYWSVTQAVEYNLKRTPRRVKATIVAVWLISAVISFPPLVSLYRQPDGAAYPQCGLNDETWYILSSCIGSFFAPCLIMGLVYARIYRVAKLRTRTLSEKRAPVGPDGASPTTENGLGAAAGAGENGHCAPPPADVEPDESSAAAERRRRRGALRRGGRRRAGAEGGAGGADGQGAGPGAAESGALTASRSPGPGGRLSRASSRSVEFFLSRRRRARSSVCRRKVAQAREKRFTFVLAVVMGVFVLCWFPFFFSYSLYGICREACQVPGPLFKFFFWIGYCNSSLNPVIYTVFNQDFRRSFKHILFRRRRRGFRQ

Row | Compound | cell count [1] | inhibition [1] | inhibition of aggregation [2] | nuclei count [2] | inhibition [3] | nuclei count [3] | fluorescence slope [4] | NADPH fluorescence slope [5] | slope [6] | inhibition [7] | inhibition [8]
1 | CCOC(=O)N1CCC2(O)CCCCC2C1c1ccc(F)cc1 (stereo not drawn) | 450 | -1.7% (inactive) | -11.2% (inactive) | 108% | -73.3% (inactive) | 109% | -0.439 (inactive) | 1.9e-05 (inactive) | 0.00629 (inactive) | 14.6% (inactive) | 22.6% (inactive)
2 | Cc1ccc(NC(=O)CSc2nnc(-c3ccncc3)n2C)cc1C | 822 | -13.9% (inactive) | 18.5% (inactive) | 85% | -44.4% (inactive) | 130% | -0.591 (inactive) | 4.1e-06 (inactive) | 0.00642 (inactive) | -15.3% (inactive) | -22.4% (inactive)
3 | CCOCCCNC(=O)c1ccc2c(c1)N(Cc1ccccc1)C(=O)CS2=O (stereo not drawn) | 754 | -7.4% (inactive) | -19% (inactive) | 94.2% | -20.2% (inactive) | 125% | -0.525 (inactive) | -1e-05 (inactive) | 0.00701 (inactive) | -4.11% (inactive) | 21% (inactive)
4 | Cc1sc(NC(=O)CSc2nc(N)n(CC(=O)c3ccccc3)n2)c(C#N)c1C | 403 | -0.8% (inactive) | -21.4% (inactive) | 111% | -61.6% (inactive) | 111% | -0.612 (inactive) | -2.1e-05 (inactive) | 0.00622 (inactive) | -14.5% (inactive) | -21.2% (inactive)
5 | Cc1nc2ccc(Br)cn2c1NC(C)(C)C | 209 | 12.8% (inactive) | -17.9% (inactive) | 103% | -2.7% (inactive) | 102% | -0.531 (inactive) | -2.1e-05 (inactive) | 0.00552 (inactive) | -1.2% (inactive) | 3.15% (inactive)
6 | Cc1cc(C(=O)NCCCN2CCN(C3CCCCC3)CC2)n(-c2ccccc2)n1 | 685 | -2.2% (inactive) | -2.4% (inactive) | 101% | -70.3% (inactive) | 114% | -0.588 (inactive) | -2.7e-05 (inactive) | 0.00679 (inactive) | -18.1% (inactive) | 17.8% (inactive)
7 | Cc1ccc(N2CCN(CCc3nc4cc(NS(C)(=O)=O)ccc4n3C)CC2)cc1 | 322 | 7% (inactive) | 2% (inactive) | 90.6% | 21.6% (inactive) | 122% | -0.531 (inactive) | -3.7e-05 (inactive) | 0.00789 (inactive) | -11.6% (inactive) | -19.7% (inactive)
8 | CCN(CC)c1ccc2cc(NC(=O)CCC(=O)O)c(=O)oc2c1 | 463 | -21.1% (inactive) | -6.8% (inactive) | 95% | -33% (inactive) | 101% | -0.0111 (active) | -5.3e-06 (inactive) | 0.00247 (inactive) | 50.8% (active) | 92.5% (active)
